Source: PubChem (Sanford-Burnham Center for Chemical Genomics)
This is a sample that favours compounds with a hit; in the whole collection about 3% have one here.
C8 TRAIL sens: sensitizes caspase-8 expressing cells to TRAIL. NB7+C8 cells + TRAIL, ATPlite viability luminescence. inhibition (viability loss, TRAIL sensitization), % at 10 µM. 360,000 compounds, 1% hits. AID 624354;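 active means compounds causing at least 50% loss of cell viability in the single-dose screen, relative to plate controls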
SENP7 inh: SENP7 protease inhibition; recombinant SENP7, Z-RLRGG-aminoluciferin luminescence, 40 min; inhibition, % at 5 µM; 330,000 compounds, 1.5% hits; AID 434973;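 active means inhibition above about 50% at the single test dose, limit read from the data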;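 further: plate controls were DMSO with enzyme for no effect and no enzyme buffer wells for full effect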
Target sequence (Q9BQF6 706-1050 limits assumed): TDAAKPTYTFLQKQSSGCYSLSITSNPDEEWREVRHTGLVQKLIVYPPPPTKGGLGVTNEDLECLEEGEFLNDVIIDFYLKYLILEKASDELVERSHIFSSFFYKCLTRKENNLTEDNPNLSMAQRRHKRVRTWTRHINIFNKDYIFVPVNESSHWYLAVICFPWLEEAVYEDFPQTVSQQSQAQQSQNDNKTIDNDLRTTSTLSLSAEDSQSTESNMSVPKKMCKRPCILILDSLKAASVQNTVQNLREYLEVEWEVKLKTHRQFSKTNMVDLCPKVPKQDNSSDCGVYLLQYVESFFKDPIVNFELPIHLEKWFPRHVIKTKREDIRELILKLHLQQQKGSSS
PPC-1+TRAIL kill: compounds killing PPC-1 cancer cells with TRAIL present (potentiator screen, no TRAIL-free arm); PPC-1 cells + TRAIL, ATPLite viability luminescence; cell killing (% activity), % at 4 µM or 5 µM; 220,000 compounds, 0.41% hits; AID 1443;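 active means cell killing above 50% in the first pass at 4 µM, then a duplicate retest at 5 µM averaging 50% or more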;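 further: plate controls were cells with TRAIL plus DMSO for no effect and medium-only wells lacking cells for full effect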
SENP6 inh: inhibitors of human SENP6 protease; Q9GZR1; Recombinant SENP6 catalytic domain, aminoluciferin luminescence; inhibition, % at 10 µM; 330,000 compounds, 1.8% hits; AID 2599;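 active means inhibition above about 50% at the single tested dose, limit read from the data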;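 further: plate controls were DMSO wells with enzyme for no effect and DMSO wells lacking enzyme for full effect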
SENP8 block-1: blocks the human protease SENP8 | inhibition, % at 10 µM | AID 2540 | purified SENP8, Z-RLRGG-aminoluciferin cleavage, luminescence | Q96LD8 | 330,000 compounds, 1.2% hits; in the data active means inhibition above about 50%
Target sequence (Q96LD8 whole entry, looked up): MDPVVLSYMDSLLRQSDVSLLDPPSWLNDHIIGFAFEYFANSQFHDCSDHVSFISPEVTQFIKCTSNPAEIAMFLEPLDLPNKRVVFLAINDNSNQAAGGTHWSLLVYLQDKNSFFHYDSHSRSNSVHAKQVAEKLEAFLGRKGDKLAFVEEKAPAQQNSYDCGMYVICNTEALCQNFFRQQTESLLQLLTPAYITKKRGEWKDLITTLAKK
SENP8 block-2: inhibitors of human SENP8 protease; AID 602440; inhibition, % at 20 µM; 360,000 compounds, 0.64% hits; Q96LD8; recombinant SENP8, Nedd8 substrate fluorescence; in the data active means inhibition mostly above about 40%, no sharp cut-off; inactive means mostly below about 27%
An asterisk follows results filed as active; i = inactive; . = not tested or not shown; ! = not active in a repeat.

SMILES	C8 TRAIL sens	SENP7 inh	PPC-1+TRAIL kill	SENP6 inh	SENP8 block-1	SENP8 block-2
CCCn1c(C)cc(C(=O)COC(=O)c2cc(S(=O)(=O)NCC(C)C)c(Cl)cc2Cl)c1C	94*	-3	-11	7	3	11
CC(=O)OCCCNc1cc(Sc2ccc(C)cc2)c2nonc2c1[N+](=O)[O-]	21	-4	14	-2	-4	12
Cc1cc2ccccn2c1C(=O)c1ccc(N/N=C/c2ccc(C(=O)O)cc2)c([N+](=O)[O-])c1	-3	.	10	.	.	66*
Clc1ccc(OCc2nc(-c3ccc(Br)o3)no2)cc1	2	-5	-5	-4	0	19
COc1ccc2c(c1)OC/C(=C/c1cccs1)C2=O	41	96*	30	94*	89*	-6
CCOc1ccc(-c2cc(C(=O)N/N=C/c3cccnc3)c3ccccc3n2)cc1	74*	-5	.	-24	-8	-436
Cc1ccc(NC(=O)c2nc(S(=O)(=O)Cc3ccccc3C)ncc2Cl)cc1C	58*	-7	.	5	-1	12
Nc1n[nH]c(N)c1N=Nc1ccc(Cl)cc1	2	5	-22	6	-5	54*
COn1c(SC2CCCCC2)nc2ccccc2c1=O	67*	-4	-7	-31	-7	1
COc1ccc(NC(=O)C(CC(=O)O)C(C)c2ccccc2)cc1 (stereo not given)	-12	-1	12	9	2	-6
Cc1ccc(-c2csc(NC(=O)C3=COCCO3)n2)cc1	12	59*	13	70*	33	-11
CC(=O)c1c(C)[nH]c(C(=O)N(C)CC(=O)Nc2ccc(Cl)c(C(F)(F)F)c2)c1C	3	-9	.	-7	-1	1
Nc1[nH]ncc1N=Nc1ccc(Cl)cc1	-7	-2	15	-43	-20	48*
COc1ccc(C(=O)COC(=O)c2cccnc2SC)cc1	1	71*	-2	27	29	3
Cc1ccc(NS(=O)(=O)c2ccc(C(=O)OCC(=O)NCC3CCCO3)cc2)cc1 (stereo not given)	-5	-10	3	0	-2	3
CC(=NNC(=O)c1cccc(S(=O)(=O)N2CCOCC2)c1)c1ccc(Cl)cc1	-5	-1	.	3	-8	10
Nc1c(C(=O)Nc2ccc(Cl)c(C(=O)O)c2)sc2nc3c(cc12)CCCC3	21	-5	.	-10	-10	-389
CCN(CC)C(=O)CSc1ncnc2c(-c3ccc(OC)cc3)nsc12	.	34	.	51*	52*	.
Cc1ccc(NC(=O)N2CCc3ccccc3C2)cc1	16	-1	32	9	-10	-6
O=C(/C=C/c1cccs1)N1CCc2ccccc21	56*	98*	58*	-3	93*	33
O=C(Nc1nc2ccccc2[nH]1)C12CC3CC(CC(C3)C1)C2	70*	3	7	-15	-22	29
Oc1ccc(N=Cc2ccc(O)c(O)c2)cc1	36	8	26	39	23	62*
CSc1ccc(/C=N/Nc2cccc(C(=O)O)c2)cc1	9	.	-25	.	.	-110
O=C1c2ccccc2C(=O)c2c1cccc2N1CCCC1	10	.	22	.	.	46*
CCc1nc2c(OCC(=O)N3CCOCC3)cccn2c1N(C)C(=O)COc1ccccc1	4	.	.	.	.	4
SMILES	C8 TRAIL sens	SENP7 inh	PPC-1+TRAIL kill	SENP6 inh	SENP8 block-1	SENP8 block-2
CC(Sc1n[nH]c(N)n1)C(=O)Nc1cccc2ccccc12 (stereo not given)	-7	3	.	-15	2	6
O=C(O)c1ccc(NC2=C/C(=N/S(=O)(=O)c3cccs3)c3ccccc3C2=O)cc1	55*	.	.	.	.	98*
O=C(CN1C(=O)/C(=C/c2ccco2)SC1=S)NC1CCS(=O)(=O)C1 (stereo not given)	-12	-2	.	7	-4	41*
CCOc1ccccc1C=C1CCc2ccccc2C1=O	4	.	.	.	.	16
Fc1ccc(Nc2nc(-c3cccnc3)cs2)cc1	6	34	.	25	2	1
FC(F)(F)c1nnc(-c2ccccc2)nc1Sc1ccc(Cl)cc1	48*	-5	22	-3	-9	10
CCOc1ccc(Br)cc1S(=O)(=O)Nc1ccc(NC(=O)c2ccccc2F)cc1	1	-7	-2	0	1	22
c1ccc(-c2cnnc(-c3ccccn3)n2)cc1	3	18	.	17	17	26
CCOC(=O)c1ccc(NC(=O)c2nc(S(=O)(=O)Cc3ccccc3)ncc2Cl)cc1	78*	7	.	-11	-6	14
COc1ccc(-c2ncccc2OC(=O)C23CC4CC(CC(C4)C2)C3)cc1	-2	-5	26	0	11	-111
CC(C)N(CC(=O)Nc1ccc(Cl)cc1C(F)(F)F)C(=O)CCl	95*	0	24	4	3	18
CN(C)C=Nc1ccc2nc3c(cc2c1)[nH]c1ccccc13	76*	9	.	9	3	-286
CN1/C(=C/C=C/c2n(C)c3cc([N+](=O)[O-])c([N+](=O)[O-])cc3[n+]2C)C(C)(C)c2ccccc21	14	.	.	.	.	60*
CC(=O)Nc1cccc(NC(=O)CSc2nc(=O)n(CCN3CCOCC3)c3c2CCC3)c1	1	-12	.	-5	1	-4
CCNC(=S)N/N=C1\C(=O)c2cccc3cccc1c23	-7	-1	24	-11	-1	44*
COc1ccc(NC(=O)c2ccco2)c2ccccc12	-4	9	.	9	8	7
COc1cc(NC(=O)Nc2cccc(Cl)c2)c(C(=O)O)cc1OC	16	-3	0	-20	-2	i
COC(=O)CCC/C=C1\SC[C@@H](NC(=O)c2ccccc2)C1NC(C)=O (stereo not given in full)	-10	6	22	-6	-3	14
COc1ccc(NC(=O)c2cc3ccccc3cc2OC)cc1OC	3	0	.	2	-2	6
O=C1C=CC(=O)C(CNc2ccc(C(=O)OCc3ccccc3)cc2)=C1	91*	.	.	.	.	9
COc1cc2sc(-c3ccc(S(C)(=O)=O)cc3)c(C(=O)NCc3ccc(C)o3)c2cc1OC	1	6	.	-16	3	i
CCc1ccc(-c2cc(C(=O)NCc3ccccn3)c3ccccc3n2)cc1	60*	1	26	-16	-7	-206
COc1ccc(Cn2c(SCc3ccccc3C)nc3cc(OC)c(OC)cc3c2=N)cc1	86*	3	8	3	-5	-1
